Most compounds without a hit are left out; they make up all but 3% or so of the library.
PAFAH1B2 FP inh = PAFAH1B2 enzyme inhibitors, primary screen, biochemical, fluorescence polarization, human | recombinant PAFAH1B2, FP-rhodamine activity probe | 340,000 compounds, 1.2% hits | AID 492953, 2010 | inhibition, % at 3.39 µM | Platelet-activating factor acetylhydrolase IB subunit alpha2 (Homo sapiens), P68402;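 active means inhibition above the mean of all tested compounds plus 3 SD, cut at about 24% in these data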;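 further: 0% = enzyme with DMSO and 100% = wells lacking PAFAH1B2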
Target sequence (P68402 whole entry, looked up): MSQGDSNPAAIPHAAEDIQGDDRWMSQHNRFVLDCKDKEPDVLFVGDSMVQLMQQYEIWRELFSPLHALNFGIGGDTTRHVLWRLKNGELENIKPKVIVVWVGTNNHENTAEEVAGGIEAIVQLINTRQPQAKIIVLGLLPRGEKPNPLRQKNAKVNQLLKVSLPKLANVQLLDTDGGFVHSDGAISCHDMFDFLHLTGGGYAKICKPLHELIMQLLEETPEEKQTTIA
PAFAH2 FP inh = PAFAH2 enzyme inhibitors, primary screen, biochemical, fluorescence polarization, human. Platelet-activating factor acetylhydrolase 2, cytoplasmic (Homo sapiens), Q99487. recombinant PAFAH2, FP-rhodamine activity probe. inhibition, % at 3.39 µM. 340,000 compounds, 0.99% hits. AID 492956, 2010;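 active means inhibition above the mean over all tested compounds plus 3 SD, cut at about 30% in these data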;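 further: inhibitors block probe labeling of enzyme so polarization drops; 0% = enzyme with DMSO and 100% = wells lacking PAFAH2 protein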
pPAFAH inh = pPAFAH enzyme inhibitors, primary screen, biochemical, fluorescence polarization, human; 330,000 compounds, 1.5% hits; Platelet-activating factor acetylhydrolase (Homo sapiens), Q13093; recombinant pPAFAH, FP-rhodamine probe fluorescence polarization; inhibition, % at 3.39 µM;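 active means inhibition above the mean inhibition across the screen plus 3 SD, cut at about 25% in these data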;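 further: inhibitors block binding of the rhodamine activity-based probe so polarization drops; 0% = enzyme with DMSO and 100% = wells lacking pPAFAH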
DAGLB inhibitor = DAGLB lipase inhibitors, primary screen, biochemical, fluorescence, HTS | HEK293T DAGLB membrane lysate, EnzChek fluorogenic substrate | inhibition, % at 5.17 µM | 340,000 compounds, 0.059% hits; in the data active means inhibition above about 34%;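 further: 0% = enzyme with vehicle and 100% = wells lacking enzyme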
PAFAH1B3 inh = PAFAH1B3 enzyme inhibitors, primary screen, biochemical, fluorescence polarization, human; 340,000 compounds, 0.28% hits; inhibition, % at 3.39 µM; recombinant PAFAH1B3, FP-rhodamine probe; Platelet-activating factor acetylhydrolase IB subunit alpha1 (Homo sapiens), Q15102;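 active means inhibition above the screen-wide average of all tested compounds plus 3 SD, cut at about 25% in these data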;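 further: 0% = enzyme with DMSO only and 100% = wells lacking PAFAH1B3 protein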
Target sequence (Q15102 whole entry, looked up): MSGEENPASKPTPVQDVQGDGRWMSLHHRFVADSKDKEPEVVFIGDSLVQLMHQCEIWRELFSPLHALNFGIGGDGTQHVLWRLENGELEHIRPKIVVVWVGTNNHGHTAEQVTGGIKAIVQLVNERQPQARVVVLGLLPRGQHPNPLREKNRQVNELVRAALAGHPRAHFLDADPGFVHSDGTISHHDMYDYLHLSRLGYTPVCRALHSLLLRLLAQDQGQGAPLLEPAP
ATG4B inhibitor = ATG4B protease inhibitors, primary screen, biochemical, fluorescence, uHTS | Cysteine protease ATG4B (Homo sapiens), Q9Y4P1 | ATG4B cleavage of LC3-PLA2, NBD-HPC fluorescence, 1 h | inhibition, % at 8.33 µM | 340,000 compounds, 0.51% hits | AID 504462, 2011; in the data active means inhibition above about 40%
PAFAH2 confirm = PAFAH2 enzyme inhibitors, confirmation, biochemical, fluorescence polarization, human; shares compounds with PAFAH2 FP inh; recombinant PAFAH2, FP-rhodamine activity probe; inhibition, % at 3.39 µM; 2,300 compounds, 65% hits;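 active means mean inhibition over three repeats above a set limit taken from the earlier primary screen, cut at about 30% in these data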;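 further: inhibitor blocks binding of rhodamine activity probe so polarization falls; 0% = enzyme with DMSO and 100% = wells lacking PAFAH2 protein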
* marks the source's active call; other numbers are inactive results; x = not tested or not shown.

SMILES	PAFAH1B2 FP inh	PAFAH2 FP inh	pPAFAH inh	DAGLB inhibitor	PAFAH1B3 inh	ATG4B inhibitor	PAFAH2 confirm
Fc1ccc(-c2nc3c(-c4ccc(Cl)cc4)cnn3cc2CCN2CCOCC2)cc1	7.5	3.0	-8.2	-1.0	6.8	-8.2	x
Cc1ccc(NC(=O)COC(=O)c2ccc(Cl)cc2)cc1S(=O)(=O)N(C)C	-7.5	60.8*	10.7	-4.5	-3.4	-16.1	55.9*
COc1ccccc1NC(=O)COC(=O)/C=C/c1cccs1	4.2	31.1*	-4.4	-7.8	8.5	-7.5	22.6
Cc1ccc(S(=O)(=O)NCCCN(C)C)cc1	3.6	2.3	-2.5	0.3	2.1	-2.3	x
COc1cc(C)c2c(c1C=O)Oc1c(c(C)c(O)c3c1C(O)OC3=O)OC2=O (stereo not drawn)	1.2	48.6*	6.5	23.9	2.9	26.3	25.5
COc1ccc(C(=O)OCC(=O)Nc2ccc(Cl)c(C(F)(F)F)c2)c(OC)c1OC	3.4	67.7*	20.6	-11.3	-2.5	-3.5	76.8*
COc1ccc(C(=O)OCC(=O)NCc2ccccc2)c(OC)c1OC	2.0	56.8*	2.2	-1.8	-2.5	-2.3	56.3*
Nc1ccc(C(=O)OCC(=O)Nc2ccc3c(c2)OCO3)cc1[N+](=O)[O-]	7.8	64.6*	5.3	0.4	8.7	-11.8	49.0*
Cn1cc(Cl)c(/C(N)=N/OC(=O)c2ccccc2C(F)(F)F)n1	0.6	1.1	1.2	0.8	-4.6	0.3	x
CCc1ccc(C(CC(=O)c2ccc(Cl)cc2)C(=O)O)cc1 (stereo not drawn)	1.8	5.9	-2.6	4.9	6.0	-0.4	x
c1ccc(CN2CCN(C(c3ccccc3)c3nnnn3Cc3ccccc3)CC2)cc1 (stereo not drawn)	14.9	14.0	5.6	-0.1	1.8	3.6	x
COc1ccc(/C=C/C(=O)OCC(=O)Nc2ccc(Cl)c(S(=O)(=O)N(C)C)c2)cc1OC	-4.8	83.8*	15.4	-1.6	-2.9	-19.0	75.1*
CCN(CC)S(=O)(=O)c1ccc(Cl)c(NC(=O)COC(=O)/C=C/c2cc(OC)c(OC)c(OC)c2)c1	-0.8	12.8	9.6	-0.4	3.4	-9.4	x
CCOc1ncccc1C(=O)OCC(=O)NC1CCCCCC1	3.5	84.1*	x	1.4	-2.0	-7.0	79.0*
Cc1cc(C)cc(C(=O)OCC(=O)Nc2cccc(S(=O)(=O)NC3=NCCCCC3)c2)c1	2.0	12.2	6.6	-4.8	-4.6	3.9	x
COc1cc(OC)c(C(=O)OCC(=O)Nc2cc(C)on2)cc1OC	-2.9	4.9	-0.9	-2.3	4.2	0.9	x
CC(=O)Oc1ccc(/C=C/c2nc3ccccc3c(=O)o2)cc1	7.2	49.6*	-4.6	-2.6	8.7	0.6	57.4*
COc1cccc(/C=C/C(=O)OCC(=O)c2ccccc2)c1OC	6.8	57.6*	8.8	-12.1	10.7	25.3	33.5*
O=C(COC(=O)CC1CC2CCC1C2)Nc1ccccc1[N+](=O)[O-] (stereo not drawn)	10.5	66.0*	18.1	-0.7	14.4	9.4	58.8*
CN(C)CCNCCCOc1ccccc1-c1ccccc1	x	x	1.9	x	x	x	x
CCOc1ccccc1N1CC(C(=O)Nc2ccc(S(=O)(=O)N3CCCCC3)cc2)CC1=O (stereo not drawn)	2.4	6.5	7.0	-1.4	6.7	3.9	x
CCS(=O)(=O)c1ccc(O)c(NC(=O)CC2(CC(=O)O)CCCC2)c1	-0.7	37.3*	3.0	0.3	2.0	-4.9	27.2
COc1ccc(-c2nc3ccccc3s2)cc1NC(C)=O	0.8	41.2*	1.3	-2.7	18.8	-8.2	2.8
CCOc1ccc(OCCC(=O)N2CCN(S(=O)(=O)c3cccc(F)c3)CC2)cc1	3.0	-0.7	4.5	2.5	5.2	-4.0	x
COc1cc2c(cc1OC)CN(S(=O)(=O)/C=C/c1ccccc1)CC2	-0.6	8.5	-2.0	-2.6	8.7	-4.5	x
SMILES	PAFAH1B2 FP inh	PAFAH2 FP inh	pPAFAH inh	DAGLB inhibitor	PAFAH1B3 inh	ATG4B inhibitor	PAFAH2 confirm
O=C(Nc1ccccc1)Nc1ccccc1C(=O)NCCCN1CCOCC1	2.2	-3.0	5.3	-0.5	-3.6	-2.9	x
CSCc1c(C(=O)OCC(=O)NC2CCCCC2)oc2ccccc12	0.3	56.6*	14.1	0.0	3.5	34.7	60.1*
COCC(=O)N1C[C@H]2CON(C)[C@H]2C[C@H]1c1cccc(-c2ccc(C#N)cc2)c1	3.8	-9.8	x	-0.9	7.9	9.3	x
COc1ccc(NS(=O)(=O)c2ccc(C)c(NC(=O)NC3CCCCC3)c2)cc1	-6.0	-16.2	7.5	-1.3	-8.0	4.9	x
C/C=C/C(=O)OCC(=O)Nc1ccc(C)c(S(=O)(=O)N(C)C)c1	6.8	57.4*	4.3	-0.5	0.6	-12.0	47.8*
Cc1nc(NC(=O)COC(=O)CCc2ccccc2)c(Cl)cc1Cl	6.9	1.8	12.4	-8.3	2.4	12.4	x
CCOc1ccc(NS(=O)(=O)c2ccc(N)cc2)cc1	7.5	16.7	18.0	-1.1	11.6	-0.6	x
Cc1cc(/C=C2\SC(N)=NC2=O)c(C)n1-c1ccccc1	0.2	48.6*	6.6	-0.9	-4.0	-5.8	32.8*
CC(C)COc1ccc(C(=O)OCC(=O)NCc2cccs2)cc1	3.9	40.6*	12.8	-5.8	9.4	-18.4	36.8*
O=C(O)c1ccccc1NSc1ccccc1[N+](=O)[O-]	3.9	37.4*	12.8	13.4	6.2	11.4	25.6
Cc1sc2ncnc(OCC(=O)N3CC(=O)Nc4ccccc43)c2c1C	2.2	-0.1	4.8	2.8	9.4	-3.3	x
O=C(NCc1ccccc1C(F)(F)F)C1CC(c2ccc(C(F)(F)F)cc2)=NO1 (stereo not drawn)	-2.2	0.5	3.2	-9.4	-2.9	21.2	x
CCOC(=O)C1CCCN(S(=O)(=O)c2ccc3c4c2CC(=O)N4CC(C)S3)C1 (stereo not drawn)	-2.7	34.7*	15.6	2.1	3.5	-4.5	17.7
CC(=O)c1ccc(NC(=O)COC(=O)CC2CC3CCC2C3)cc1 (stereo not drawn)	9.4	33.6*	22.3	-0.4	12.1	-1.6	14.3
CCCC(C)NC(=O)COC(=O)c1ccccc1SCC(=O)NC(C)CCC (stereo not drawn)	0.8	38.8*	5.8	-3.9	1.9	-2.9	43.2*
CCC(=O)Nc1cc(C(=O)OCC(=O)c2ccc(Cl)cc2Cl)ccc1C	7.3	16.9	4.4	-0.8	11.4	3.8	x
Cc1nn(-c2ccccc2)c(C)c1NC(=O)COC(=O)c1ccc(NC(=O)CC#N)cc1	-4.9	32.8*	16.7	-1.4	-2.3	-2.9	23.8
